Holding throughout (conditions): mRNA level, 48 h; actives raise or lower the signal
Read-out in assay [1]: Apoptosis regulator Bcl-2 (Homo sapiens) (UniProt P10415)
As to the kind of experiment: LTEA_HepaRG_BCL2: Life Technologies and Expression Analysis (LTEA) Assay for Bcl-2 gene using HepaRG (AID 2283475). A digest of the protocol: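 Each chemical was tested in duplicate on HepaRG cultures held in serum-free induction medium for 48 h, highest concentration 100 uM with half-log dilutions. Transcript levels came from multiplexed qRT-PCR, normalised to housekeeping genes; activity was scored in either direction relative to DMSO.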

Read-out in another assay: Caspase-3 (Homo sapiens) (UniProt P42574)
As to the kind of experiment: LTEA_HepaRG_CASP3: Life Technologies and Expression Analysis (LTEA) Assay for cysteine-aspartic acid protease (CASP3) using HepaRG (AID 2283477). The method in brief: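 Differentiated human HepaRG cells in serum-free induction medium were exposed 48 h to 8-point half-log concentrations from 100 uM (0.5% DMSO vehicle). CASP3 mRNA was measured by qRT-PCR, normalised to ACTB, GAPDH and POLR2A, with bidirectional fitting against DMSO.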

Read-out in assay [2]: Cytochrome P450 (CYP24A1), CYP24A1 (gene 1591)
The assay can be described thus: LTEA_HepaRG_CYP24A1: Life Technologies and Expression Analysis (LTEA) Assay for Cytochrome P450 (CYP24A1) using HepaRG (AID 2283478). The method in brief:
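Differentiated HepaRG cells, pre-cultured 48 h, were exposed in duplicate for 48 h in serum-free induction medium to 8 half-log concentrations (top 100 uM, 0.5% DMSO). CYP24A1 mRNA was quantified by TaqMan qRT-PCR, normalized to ACTB/GAPDH/POLR2A, fitted bidirectionally versus DMSO.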

Read-out in assay [3]: Cytochrome P450 (CYP1A2), CYP1A2 (gene 1544)
As to the kind of experiment: LTEA_HepaRG_CYP1A2: Life Technologies and Expression Analysis (LTEA) Assay for Cytochrome P450 (CYP1A2) using HepaRG (AID 2283479). A digest of the protocol:
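Differentiated human HepaRG cells in serum-free induction medium were exposed in duplicate for 48 h to 8-point half-log concentrations up to 100 uM in 0.5% DMSO. CYP1A2 mRNA measured by qRT-PCR, normalized to ACTB, GAPDH, POLR2A; bidirectional fit vs DMSO.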

Read-out in assay [4]: cysteine-aspartic acid protease (CASP8), CASP8 (gene 841)
The assay can be described thus: LTEA_HepaRG_CASP8: Life Technologies and Expression Analysis (LTEA) Assay for cysteine-aspartic acid protease (CASP8) using HepaRG (AID 2283480). A digest of the protocol:
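qRT-PCR readout of CASP8 mRNA, normalized to three housekeeping genes, after 48 h chemical exposure of HepaRG cells; 8-point half-log series, top 100 uM, 0.5% DMSO vehicle. Bidirectional curve fitting against DMSO baseline.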

Read-out in assay [5]: Cytochrome P450 (CYP2B6), CYP2B6 (gene 1555)
The assay can be described thus: LTEA_HepaRG_CYP2B6: Life Technologies and Expression Analysis (LTEA) Assay for Cytochrome P450 (CYP2B6) using HepaRG (AID 2283481). A digest of the protocol: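 Differentiated HepaRG cells, serum-free induction medium, exposed 48 h in duplicate to 8-point half-log concentrations from 100 uM in 0.5% DMSO. CYP2B6 mRNA by qRT-PCR, normalized to ACTB, GAPDH, POLR2A; bidirectional fit versus DMSO.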

Read-out in assay [6]: Cytochrome P450 2C19 (Homo sapiens) (UniProt P33261)
The assay can be described thus: LTEA_HepaRG_CYP2C19: Life Technologies and Expression Analysis (LTEA) Assay for CYP2C19 using HepaRG (AID 2283482). A digest of the protocol:
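Differentiated human HepaRG cells were exposed for 48 h in serum-free induction medium to 8 concentrations (top 100 uM, half-log steps, 0.5% DMSO). CYP2C19 mRNA was measured by qRT-PCR, normalized to ACTB/GAPDH/POLR2A, and fitted bidirectionally against DMSO.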

Read-out in another assay: CYP2C8 (gene 1558)
As to the kind of experiment: LTEA_HepaRG_CYP2C8: Life Technologies and Expression Analysis (LTEA) Assay for CYP2C8 using HepaRG (AID 2283483). A digest of the protocol:
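HepaRG (human liver line), 48 h chemical exposure, 8-pt half-log series from 100 uM, 0.5% DMSO vehicle. Readout: CYP2C8 transcript by qRT-PCR, housekeeping-normalized. Bidirectional fit vs DMSO baseline.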

Read-out in another assay: CYP2C9 (gene 1559)
As to the kind of experiment: LTEA_HepaRG_CYP2C9: Life Technologies and Expression Analysis (LTEA) Assay for CYP2C9 using HepaRG (AID 2283484). A digest of the protocol: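 HepaRG, 48 h dosing, 8-pt half-log series, top 100 uM, 0.5% DMSO vehicle. Read-out: CYP2C9 transcript by TaqMan qRT-PCR, housekeeping-normalized (ACTB/GAPDH/POLR2A). Gain or loss fitted vs DMSO baseline.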

Read-out in a further assay: CYP2E1 (gene 1571)
As to the kind of experiment: LTEA_HepaRG_CYP2E1: Life Technologies and Expression Analysis (LTEA) Assay for CYP2E1 using HepaRG (AID 2283485). The method in brief:
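Assay uses 48 h exposure of HepaRG hepatic cells, eight concentrations to 100 uM. Expression of CYP2E1 is quantified by TaqMan qRT-PCR with ACTB, GAPDH and POLR2A normalization; curves fitted in both directions relative to vehicle.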

Read-out in another assay: CYP4A11 (gene 1579)
As to the kind of experiment: LTEA_HepaRG_CYP4A11: Life Technologies and Expression Analysis (LTEA) Assay for CYP4A11 using HepaRG (AID 2283486). A digest of the protocol:
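Differentiated HepaRG cells, serum-free induction medium, exposed 48 h in duplicate to 8-point half-log series from 100 uM in 0.5% DMSO. CYP4A11 mRNA measured by qRT-PCR, normalized to ACTB, GAPDH, POLR2A; bidirectional fit versus DMSO.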

Read-out in assay [7]: Cytochrome P450 3A4 (Homo sapiens) (UniProt P08684)
As to the kind of experiment: LTEA_HepaRG_CYP3A4: Life Technologies and Expression Analysis (LTEA) Assay for CYP3A4 using HepaRG (AID 2283487). A digest of the protocol: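 HepaRG, 48 h exposure, 8-pt CRC from 100 uM (half-log), 0.5% DMSO, duplicates; serum-free induction medium. Readout: CYP3A4 mRNA, qRT-PCR, ACTB/GAPDH/POLR2A normalization. Bidirectional fit vs DMSO.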

Read-out in assay [8]: DNA damage-inducible transcript 3 (DDIT3), DDIT3 (gene 1649)
As to the kind of experiment: LTEA_HepaRG_DDIT3: Life Technologies and Expression Analysis (LTEA) Assay for DNA damage-inducible transcript 3 (DDIT3) using HepaRG (AID 2283488). The method in brief:
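Eight-point concentration-response (100 uM highest, half-log dilutions) in HepaRG, 48 h, duplicate wells. Endpoint: qRT-PCR mRNA, normalized (ACTB, GAPDH, POLR2A), bidirectional fitting with DMSO as baseline.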

Read-out in assay [9]: Pro-epidermal growth factor (Homo sapiens) (UniProt P01133)
As to the kind of experiment: LTEA_HepaRG_EGF: Life Technologies and Expression Analysis (LTEA) Assay for Epidermal growth factor (EGF) using HepaRG (AID 2283489). The method in brief:
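Differentiated human HepaRG cells, plated 48 h then switched to serum-free induction medium, were exposed for 48 h to test chemicals (8-point half-log series, top 100 uM, 0.5% DMSO). EGF mRNA was quantified by qRT-PCR, normalized to ACTB, GAPDH, POLR2A.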

Read-out in assay [10]: Early growth response protein 1 (EGR1) transcription factor, EGR1 (gene 1958)
The assay can be described thus: LTEA_HepaRG_EGR1: Life Technologies and Expression Analysis (LTEA) Assay for Early growth response protein 1 (EGR1) transcription factor using HepaRG (AID 2283490). The method in brief: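 HepaRG, 48 h exposure, 8-pt half-log series from 100 uM, 0.5% DMSO vehicle; EGR1 transcript by TaqMan qRT-PCR (Fluidigm array), housekeeping-normalized; bidirectional fit relative to DMSO baseline.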

Read-out in assay [11]: Ezrin (EZR), EZR (gene 7430)
As to the kind of experiment: LTEA_HepaRG_EZR: Life Technologies and Expression Analysis (LTEA) Assay for Ezrin (EZR) using HepaRG (AID 2283491). The method in brief:
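Read-out is EZR transcript level by qRT-PCR, normalized to three housekeeping genes and fitted bidirectionally against the DMSO control. Human HepaRG cells received test chemicals for 48 h at eight half-log concentrations up to 100 uM in 0.5% DMSO.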

Read-out in another assay: CYP3A5 (gene 1577)
As to the kind of experiment: LTEA_HepaRG_CYP3A5: Life Technologies and Expression Analysis (LTEA) Assay for CYP3A5 using HepaRG (AID 2283493). The method in brief: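 Readout was CYP3A5 mRNA by qRT-PCR. HepaRG cultures were exposed for 48 h in serum-free induction medium to chemicals at up to 100 uM, and responses were fitted in both directions relative to DMSO vehicle.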

Read-out in assay [12]: Fatty Acid-Binding Protein 1 (FABP1), FABP1 (gene 2168)
The assay can be described thus: LTEA_HepaRG_FABP1: Life Technologies and Expression Analysis (LTEA) Assay for Fatty Acid-Binding Protein 1 (FABP1) using HepaRG (AID 2283494). A digest of the protocol:
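qRT-PCR readout of FABP1 transcript (normalized to three housekeeping genes) after 48 h chemical exposure of HepaRG cells; eight concentrations, half-log steps, max 100 uM, 0.5% DMSO vehicle; gain or loss fitted relative to DMSO baseline.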

Read-out in assay [13]: Cytochrome P450 3A7 (Homo sapiens) (UniProt P24462)
As to the kind of experiment: LTEA_HepaRG_CYP3A7: Life Technologies and Expression Analysis (LTEA) Assay for CYP3A7 using HepaRG (AID 2283492). The method in brief: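 HepaRG cells plated 48 h, then dosed in serum-free induction medium for 48 h at 8 concentrations (top 100 uM, half-log steps, 0.5% DMSO). CYP3A7 mRNA by qRT-PCR, normalised to ACTB/GAPDH/POLR2A; bidirectional fit versus DMSO.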

Calls of active or inactive are those of the source. How the source made its calls: active means hit-call score of the fitted dose curve at least 0.9, where 1 is the maximum; inactive means score below 0.9.

Sequence of Caspase-3 (Homo sapiens) (P42574 whole entry, looked up): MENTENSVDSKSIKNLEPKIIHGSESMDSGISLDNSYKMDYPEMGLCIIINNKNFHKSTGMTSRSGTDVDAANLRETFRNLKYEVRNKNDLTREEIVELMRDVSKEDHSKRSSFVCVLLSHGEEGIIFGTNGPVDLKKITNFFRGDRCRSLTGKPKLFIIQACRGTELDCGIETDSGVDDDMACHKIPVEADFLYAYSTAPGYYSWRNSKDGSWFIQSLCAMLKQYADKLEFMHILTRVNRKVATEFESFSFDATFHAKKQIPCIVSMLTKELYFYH
Sequence of Apoptosis regulator Bcl-2 (Homo sapiens) (P10415 whole entry, looked up): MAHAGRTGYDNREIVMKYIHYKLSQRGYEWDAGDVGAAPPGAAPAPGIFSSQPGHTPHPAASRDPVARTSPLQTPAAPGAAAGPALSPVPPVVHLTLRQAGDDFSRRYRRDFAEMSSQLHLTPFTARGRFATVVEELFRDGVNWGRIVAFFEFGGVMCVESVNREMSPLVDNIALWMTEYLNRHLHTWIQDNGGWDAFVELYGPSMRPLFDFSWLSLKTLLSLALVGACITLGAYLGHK
Sequence of Cytochrome P450 2C19 (Homo sapiens) (P33261 whole entry, looked up): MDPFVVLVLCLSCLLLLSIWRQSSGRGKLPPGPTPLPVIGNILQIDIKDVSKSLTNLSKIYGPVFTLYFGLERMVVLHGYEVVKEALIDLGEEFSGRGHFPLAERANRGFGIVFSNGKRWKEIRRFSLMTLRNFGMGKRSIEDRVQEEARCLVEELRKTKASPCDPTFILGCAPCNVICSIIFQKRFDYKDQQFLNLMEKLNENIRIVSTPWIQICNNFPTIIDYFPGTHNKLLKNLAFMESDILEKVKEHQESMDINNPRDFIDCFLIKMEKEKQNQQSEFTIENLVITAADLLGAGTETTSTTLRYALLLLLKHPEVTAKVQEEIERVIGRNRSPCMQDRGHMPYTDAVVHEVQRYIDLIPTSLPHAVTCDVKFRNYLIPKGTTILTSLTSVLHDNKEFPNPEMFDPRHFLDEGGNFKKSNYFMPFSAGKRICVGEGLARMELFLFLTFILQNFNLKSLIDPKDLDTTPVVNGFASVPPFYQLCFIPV
Sequence of Cytochrome P450 3A4 (Homo sapiens) (P08684 whole entry, looked up): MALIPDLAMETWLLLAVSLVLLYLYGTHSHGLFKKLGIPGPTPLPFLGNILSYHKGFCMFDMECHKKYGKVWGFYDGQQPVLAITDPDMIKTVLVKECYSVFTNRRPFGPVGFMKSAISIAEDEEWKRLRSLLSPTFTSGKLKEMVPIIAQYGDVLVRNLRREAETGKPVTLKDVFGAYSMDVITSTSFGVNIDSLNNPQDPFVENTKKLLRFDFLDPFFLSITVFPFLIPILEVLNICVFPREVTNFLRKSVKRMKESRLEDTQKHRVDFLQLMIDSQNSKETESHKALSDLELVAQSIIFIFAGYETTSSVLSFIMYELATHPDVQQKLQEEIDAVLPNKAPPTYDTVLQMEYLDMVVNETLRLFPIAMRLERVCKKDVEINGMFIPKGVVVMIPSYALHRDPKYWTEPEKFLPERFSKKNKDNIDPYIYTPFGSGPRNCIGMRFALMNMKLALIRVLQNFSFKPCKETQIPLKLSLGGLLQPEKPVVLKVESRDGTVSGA
Sequence of Cytochrome P450 3A7 (Homo sapiens) (P24462 whole entry, looked up): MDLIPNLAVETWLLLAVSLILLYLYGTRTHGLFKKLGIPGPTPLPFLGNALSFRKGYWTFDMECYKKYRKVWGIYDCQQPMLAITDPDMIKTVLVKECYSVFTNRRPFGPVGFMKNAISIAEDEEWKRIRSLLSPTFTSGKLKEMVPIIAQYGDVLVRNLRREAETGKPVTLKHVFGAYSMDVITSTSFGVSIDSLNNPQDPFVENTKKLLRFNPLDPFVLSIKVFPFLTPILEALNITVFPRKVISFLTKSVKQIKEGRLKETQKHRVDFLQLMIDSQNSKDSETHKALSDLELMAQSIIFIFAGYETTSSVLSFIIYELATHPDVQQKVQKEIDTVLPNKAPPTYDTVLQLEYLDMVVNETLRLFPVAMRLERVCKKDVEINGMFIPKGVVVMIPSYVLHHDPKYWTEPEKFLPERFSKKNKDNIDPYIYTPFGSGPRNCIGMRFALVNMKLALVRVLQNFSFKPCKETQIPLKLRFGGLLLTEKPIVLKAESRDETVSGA

Regarding `CN1CCN(c2ccccc2/C=C2\SCCN(c3ccc(Cl)c(Cl)c3)C2=O)CC1`, the call (in assay [1]; with Caspase-3 (Homo sapiens); in [2]; in assay [6]; in the assay with CYP2C8 (gene 1558); with CYP2C9 (gene 1559)) was inactive. For the same compound, the call (in [7]; in assay [9]; with CYP3A5 (gene 1577)) was inactive. Moreover, the AC50 (commonly the concentration giving half of the maximal activity seen) in assay [3] was 4.69 µM (active); in assay [4] it was 93.4 µM (active); in [5], 50 µM (active); with CYP2E1 (gene 1571) it was 12.8 µM (active); with CYP4A11 (gene 1579) it was 17.4 µM (active); in assay [8] it was 50 µM (active). Also, the AC50 is 83 µM (active) in assay [10], 50 µM (active) in assay [11] and 50 µM (active) in assay [12].
Consider `CCCCCCCCCCCCCCCS(=O)(=O)Oc1ccccc1`, for which the call (in assay [1]; with Caspase-3 (Homo sapiens); in [2]; in [4]; with CYP2C9 (gene 1559); in the assay with CYP4A11 (gene 1579)) was inactive. The result (in assay [8]; in assay [9]; in assay [10]; in assay [11]; with CYP3A5 (gene 1577); in assay [12]) was inactive. The AC50 in assay [3] is 5.56 µM (active); in [5], 3.1 µM (active); in assay [6], 8.59 µM (active); with CYP2C8 (gene 1558) it was 7.61 µM (active); with CYP2E1 (gene 1571), 14.1 µM (active); in assay [7] it was 9.56 µM (active).
Regarding `CCCCCCCC(=O)O`, the compound was called inactive in assay [1], in assay [2], in assay [3], in assay [4], in assay [5] and in assay [6]. The call (with CYP2C8 (gene 1558); with CYP2C9 (gene 1559); in the assay with CYP2E1 (gene 1571); with CYP4A11 (gene 1579); in assay [8]; in assay [9]) was inactive. The call (in assay [10]; in assay [11]; in assay [13]; with CYP3A5 (gene 1577); in [12]) was inactive. The half-maximal activity concentration (AC50) in the assay with Caspase-3 (Homo sapiens) was 12.5 µM (active).

For the origin of these results see PubChem BioAssay (EPA / NIEHS).
